Laboratory results taken from PubChem BioAssay (Tox21).
Results filed as inconclusive are left out. A call without a number means that no potency is given here. Where a structure was tested more than once in an assay, its records may differ in their call. The source made the active and inactive calls. Unless noted, the call rests on the fitted dose curve.

Legend:
[1] = Nuclear factor erythroid 2-related factor 2/antioxidant responsive element (Nrf2/ARE) small molecule agonists: luciferase reporter gene qHTS assay in human keratinocytes (AID 1919969); further: nearly all actives have a fitted effect of over 35% in size; further: potency means the concentration at half of the fitted maximal effect
[2] = molecular target: Gonadotropin-releasing hormone receptor (Homo sapiens) (UniProt P30968); experiment: Human gonadotropin-releasing hormone receptor (GnRHR) small molecule agonists, calcium flux assay in GnRHR-HEK293 cells (AID 1920063); further: nearly all actives have a fitted effect of over 35% in size; further: potency means the concentration at half of the fitted maximal effect
Procedure, shortened: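 Cells: HEK293 stably expressing human GnRHR. Steps: overnight (18 h) culture, 1 h calcium dye loading at 37 C, compound addition, kinetic fluorescence read at 480/540 nm. Each compound tested at 15 concentrations in triplicate.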

[3] = molecular target: KiSS-1 receptor (Homo sapiens) (UniProt Q969F8); experiment: Human kisspeptin (KISS1R) small molecule agonists, calcium flux assay in KISS1R-HEK293 cells (AID 1920064; active means well fitted activation curve with a large enough effect in the repeat runs)
Procedure, shortened: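 Cells plated and incubated 18 h; dye added, 1 h at 37 C; compounds in DMSO pinned in; signal read at 480/540 nm every second for 3 min. Each compound tested at 15 concentrations in triplicate.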

[4] = G protein-coupled receptor (GPCR) small molecule agonists, calcium flux assay: HEK293 wild type cell line counter screen (AID 1920065)
Procedure, shortened: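 Counter-screen of the Tox21 10K library for non-specific calcium release: dye-loaded cells received compounds in DMSO and were monitored by kinetic fluorescence (480/540 nm, 3 min). Fifteen concentrations, run in triplicate.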

[5] = p53 small molecule agonists, cell-based qHTS assay with rat liver microsomes: qHTS cell viability counter screen (AID 1963580); further: nearly all actives have a fitted effect of over 45% in size; further: potency means the concentration at half of the fitted maximal effect
Procedure, shortened: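 HCT-116 p53RE-bla, 4,000 cells/well, 5 h pre-incubation; cpd + rat liver microsomes 0.5 mg/mL + NADPH 0.5 mg/mL (final); 16 h, 37 C; CellTiter-Glo, 30 min RT; luminescence.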

[6] = molecular target: 5-hydroxytryptamine receptor 2A (Homo sapiens) (UniProt P28223); experiment: 5-hydroxytryptamine receptor 2A (HTR2A) small molecule antagonists, cell-based qHTS assay (AID 1963586); further: nearly all actives have a fitted effect of over 45% in size; further: potency means the concentration at half of the fitted maximal effect
Procedure, shortened: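 Antagonist-mode intracellular calcium assay: DOI (4 nM) added after 5 min compound pre-incubation at room temperature to dye-loaded HTR2A-CHO cells. Fluorescence followed for 3 min, sampled every second.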

[7] = molecular target: 5-hydroxytryptamine receptor 2A (Homo sapiens) (UniProt P28223); experiment: 5-hydroxytryptamine receptor 2A (HTR2A) small molecule agonists, cell-based qHTS assay (AID 1963587); further: nearly all actives have a fitted effect of over 30% in size; further: potency means the concentration at half of the fitted maximal effect
Procedure, shortened: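 Kinetic calcium-flux fluorescence (2 min, 1 sec intervals) after compound addition in agonist mode. HTR2A-CHO cells were cultured 18 h, then dye-loaded 1 h at 37 C.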

[8] = molecular target: Muscarinic acetylcholine receptor M1 (Homo sapiens) (UniProt P11229); experiment: Cholinergic receptor muscarinic 1 (CHRM1) small molecule antagonists, cell-based qHTS assay (AID 1963588); further: nearly all actives have a fitted effect of over 40% in size; further: potency means the concentration at half of the fitted maximal effect
Procedure, shortened: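 CHRM1-CHO calcium-flux assay, antagonist mode. Cells were seeded 18 h, dye-loaded 1 h at 37 C and given compound for 5 min at RT, then acetylcholine was added at 50nM. FDSS fluorescence was read 3 min; 15 concentrations, three runs.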

[9] = molecular target: Muscarinic acetylcholine receptor M1 (Homo sapiens) (UniProt P11229); experiment: Cholinergic receptor muscarinic 1 (CHRM1) small molecule agonists, cell-based qHTS assay (AID 1963589); further: nearly all actives have a fitted effect of over 35% in size; further: potency means the concentration at half of the fitted maximal effect
Procedure, shortened: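 Agonist-mode qHTS in CHO cells stably carrying human muscarinic M1. Intracellular calcium is tracked by fluorescence every second after compound transfer; each compound runs at 15 concentrations in three independent runs.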

[10] = cAMP Responsive Elements (CRE) small molecule agonists, cell-based qHTS assay (AID 1963590)
Procedure, shortened: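 Agonist mode qHTS in CRE-bla HEK 293T cells: compounds dosed from DMSO for 3 h at 37 C/5% CO2, followed by LiveBLAzer B/G FRET substrate for 2 h at room temperature.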

[11] = molecular target: Beta-2 adrenergic receptor (Homo sapiens) (UniProt P07550); experiment: Adrenergic beta2 receptor (ADRB2) small molecule antagonists, cell-based qHTS assay (AID 1963592); further: nearly all actives have a fitted effect of over 50% in size; further: potency means the concentration at half of the fitted maximal effect
Procedure, shortened: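 Cells (CHO, stable ADRB2 overexpression) incubated 18-20hr at 37C; compounds added from DMSO; agonist mix (1nM isoproterenol, 100uM IBMX, 25uM Ro-20-1724) added; 0.5hr RT; d2-cAMP and anti-cAMP-cryptate added; 1hr RT; 665/615 nm read.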

[12] = molecular target: Beta-2 adrenergic receptor (Homo sapiens) (UniProt P07550); experiment: Adrenergic beta2 receptor (ADRB2) small molecule agonists, cell-based qHTS assay (AID 1963593);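 further: CHO cells stably overexpressing human ADRB2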
Procedure, shortened: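 CHO cells stably over-expressing ADRB2 were plated overnight at 37C, then dosed with compounds plus a stimulation mix containing 100uM IBMX and 25uM Ro-20-1724 for 0.5hr at room temperature. cAMP was measured by HTRF competition, 1hr.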

[13] = molecular target: D(2) dopamine receptor (Homo sapiens) (UniProt P14416); experiment: Dopamine D2 receptor (DRD2) small molecule agonists, cell-based qHTS assay (AID 1963594); further: nearly all actives have a fitted effect of over 35% in size
Procedure, shortened: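 cAMP accumulation in DRD2-HEK293 cells measured by HTRF after 1 h detection; compounds added 10 min before NKH477 (200nM […]) forskolin-analogue stimulation, 30 min at room temperature, with Ro20-1724 present at 0.1 mM final.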

[14] = molecular target: D(2) dopamine receptor (Homo sapiens) (UniProt P14416); experiment: Dopamine D2 receptor (DRD2) small molecule antagonists, cell-based qHTS assay (AID 1963595; active means well fitted inhibition curve with a large enough effect in the signal ratio in the repeat runs, with a control signal flat; the % refers to the signal ratio; further: potency means the concentration at half of the fitted maximal effect)
Procedure, shortened: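 In this cell-based antagonist screen, compounds act for 10 min at room temperature before a 30 min challenge with 12 nM quinpirole and 200 nM NKH477. cAMP is quantified by HTRF competition in DRD2-HEK293 cells containing 0.1 mM Ro20-1724.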

[15] = p53 small molecule agonists, cell-based qHTS assay with human liver microsomes (AID 1963577);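 further: p53 response element beta-lactamase reporter cells with liver microsomes plus NADPH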
Procedure, shortened: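 16 h, 37 C exposure of p53RE-bla cells to compounds with human liver microsomes and NADPH (0.5 mg/mL final each); detection via LiveBLAzer mixture, 2 h dark at room temperature.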

[16] = p53 small molecule agonists, cell-based qHTS assay with rat liver microsomes (AID 1963578)
Procedure, shortened: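 With rat liver microsomes and NADPH present (0.5 mg/mL final each), p53RE-bla cells are treated with compound for 16 h at 37 C. LiveBLAzer detection mixture is then applied for 2 h at room temperature in the dark.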

[17] = p53 small molecule agonists, cell-based qHTS assay with human liver microsomes: qHTS cell viability counter screen (AID 1963579); further: nearly all actives have a fitted effect of over 45% in size; further: potency means the concentration at half of the fitted maximal effect
Procedure, shortened: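 In this multiplexed counter screen, the reporter plates were subsequently treated with CellTiter-Glo so that cell viability, reflected by luminescence, could be recorded for p53RE-bla cells dosed 16 h with compounds under microsomal activation (HLM and NADPH).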

[18] = p53 small molecule agonists, cell-based qHTS assay: qHTS cell viability counter screen (AID 1963581); further: nearly all actives have a fitted effect of over 45% in size; further: potency means the concentration at half of the fitted maximal effect
Procedure, shortened: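 Cells: HCT-116 with p53 response element-driven beta-lactamase. Treatment: 16 h, 37 C, compounds in DMSO. Read: CellTiter-Glo luminescence after 30 min RT.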

[19] = p53 small molecule agonists, cell-based qHTS assay (AID 1963582; active means well fitted activation curve with a large enough effect in the signal ratio in the repeat runs, not every such curve was filed as active; the % refers to the signal ratio)
Procedure, shortened: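 Quantitative HTS in p53RE-bla cells: after a 5 h settling period, compounds delivered in DMSO were left on cells for 16 h at 37 C, and reporter induction was measured as fluorescence following 2 h substrate loading.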

[20] = cAMP Responsive Elements (CRE) small molecule antagonists, cell-based qHTS assay (AID 1963591; active means well fitted inhibition curve with a large enough effect in the signal ratio in the repeat runs, not every such curve was filed as active; the % refers to the signal ratio)
Procedure, shortened: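 Antagonist mode: test compounds are co-incubated with the adenylyl cyclase activator NKH477 (0.25 uM final) on CRE-bla HEK293T cells for 3 h at 37 °C, followed by LiveBLAzer substrate loading.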

5-hydroxytryptamine receptor 2A (Homo sapiens), sequence (P28223 whole entry, looked up): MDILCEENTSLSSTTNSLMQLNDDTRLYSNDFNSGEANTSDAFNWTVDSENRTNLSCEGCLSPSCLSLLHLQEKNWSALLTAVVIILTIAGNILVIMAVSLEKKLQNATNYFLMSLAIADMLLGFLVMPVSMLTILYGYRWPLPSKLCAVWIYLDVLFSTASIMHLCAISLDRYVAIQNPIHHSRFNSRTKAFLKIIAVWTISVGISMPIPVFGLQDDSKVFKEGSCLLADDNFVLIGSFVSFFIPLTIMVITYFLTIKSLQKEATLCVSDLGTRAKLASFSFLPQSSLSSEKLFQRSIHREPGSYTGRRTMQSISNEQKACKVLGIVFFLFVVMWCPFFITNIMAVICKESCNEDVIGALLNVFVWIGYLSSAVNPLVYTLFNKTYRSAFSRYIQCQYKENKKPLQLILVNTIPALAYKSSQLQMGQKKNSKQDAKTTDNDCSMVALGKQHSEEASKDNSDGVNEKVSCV
Muscarinic acetylcholine receptor M1 (Homo sapiens), sequence (P11229 whole entry, looked up): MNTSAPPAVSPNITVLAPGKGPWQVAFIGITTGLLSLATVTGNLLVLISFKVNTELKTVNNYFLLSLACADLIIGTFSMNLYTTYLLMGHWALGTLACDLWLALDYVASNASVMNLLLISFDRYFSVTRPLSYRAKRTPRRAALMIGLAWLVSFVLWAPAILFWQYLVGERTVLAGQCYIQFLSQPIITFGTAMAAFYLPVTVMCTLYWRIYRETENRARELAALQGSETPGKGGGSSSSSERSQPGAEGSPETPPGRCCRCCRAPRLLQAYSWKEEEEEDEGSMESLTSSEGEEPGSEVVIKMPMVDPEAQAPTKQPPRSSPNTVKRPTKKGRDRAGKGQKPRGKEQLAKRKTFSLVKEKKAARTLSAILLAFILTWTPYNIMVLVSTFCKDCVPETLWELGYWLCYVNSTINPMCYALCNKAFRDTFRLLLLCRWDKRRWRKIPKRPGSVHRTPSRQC
Beta-2 adrenergic receptor (Homo sapiens), sequence (P07550 whole entry, looked up): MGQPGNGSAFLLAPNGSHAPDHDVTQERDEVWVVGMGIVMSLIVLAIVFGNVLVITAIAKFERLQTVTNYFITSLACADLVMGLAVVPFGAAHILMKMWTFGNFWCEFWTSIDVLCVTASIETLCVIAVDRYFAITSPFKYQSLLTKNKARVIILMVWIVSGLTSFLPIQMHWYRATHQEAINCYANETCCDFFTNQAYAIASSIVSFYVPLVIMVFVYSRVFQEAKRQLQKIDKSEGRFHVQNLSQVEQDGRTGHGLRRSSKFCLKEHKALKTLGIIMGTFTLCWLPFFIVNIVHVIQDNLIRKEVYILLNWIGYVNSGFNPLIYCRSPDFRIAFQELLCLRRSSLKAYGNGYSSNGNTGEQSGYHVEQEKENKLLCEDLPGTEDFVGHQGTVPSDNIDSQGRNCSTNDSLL
KiSS-1 receptor (Homo sapiens), sequence (Q969F8 whole entry, looked up): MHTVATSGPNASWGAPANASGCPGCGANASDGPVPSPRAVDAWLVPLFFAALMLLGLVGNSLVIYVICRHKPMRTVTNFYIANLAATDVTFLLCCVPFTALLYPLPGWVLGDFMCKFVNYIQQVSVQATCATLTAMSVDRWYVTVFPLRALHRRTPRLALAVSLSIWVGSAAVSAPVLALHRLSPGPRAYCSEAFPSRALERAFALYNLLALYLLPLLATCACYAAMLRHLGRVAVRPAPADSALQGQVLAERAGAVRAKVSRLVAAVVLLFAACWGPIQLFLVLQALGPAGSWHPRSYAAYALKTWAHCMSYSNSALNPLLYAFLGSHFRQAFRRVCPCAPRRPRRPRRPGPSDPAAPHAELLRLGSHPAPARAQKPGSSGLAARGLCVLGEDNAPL
D(2) dopamine receptor (Homo sapiens), sequence (P14416 whole entry, looked up): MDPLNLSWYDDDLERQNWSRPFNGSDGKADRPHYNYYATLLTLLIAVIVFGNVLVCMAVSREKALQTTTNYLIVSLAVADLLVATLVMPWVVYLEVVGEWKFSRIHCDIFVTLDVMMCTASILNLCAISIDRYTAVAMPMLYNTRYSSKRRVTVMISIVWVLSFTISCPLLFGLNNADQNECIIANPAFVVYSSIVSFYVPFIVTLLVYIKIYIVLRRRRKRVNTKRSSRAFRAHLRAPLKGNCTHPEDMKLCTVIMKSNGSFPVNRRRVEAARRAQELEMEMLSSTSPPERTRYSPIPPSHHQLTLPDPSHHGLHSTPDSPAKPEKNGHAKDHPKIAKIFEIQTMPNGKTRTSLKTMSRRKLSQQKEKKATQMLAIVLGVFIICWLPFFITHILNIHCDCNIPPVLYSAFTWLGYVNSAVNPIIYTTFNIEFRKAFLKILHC
Gonadotropin-releasing hormone receptor (Homo sapiens), sequence (P30968 whole entry, looked up): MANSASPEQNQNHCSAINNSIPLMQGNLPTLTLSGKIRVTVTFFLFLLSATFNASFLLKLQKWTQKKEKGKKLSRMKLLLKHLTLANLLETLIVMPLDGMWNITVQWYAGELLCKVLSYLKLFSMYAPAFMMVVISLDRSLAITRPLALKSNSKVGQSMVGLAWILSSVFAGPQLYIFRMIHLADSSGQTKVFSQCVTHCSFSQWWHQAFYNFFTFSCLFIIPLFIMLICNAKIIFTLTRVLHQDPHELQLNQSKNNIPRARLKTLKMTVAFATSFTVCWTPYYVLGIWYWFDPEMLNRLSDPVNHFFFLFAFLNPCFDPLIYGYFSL

Row | Compound | Potency [1] | Potency [2] | Potency [3] | Potency [4] | Potency [5] | Potency [6] | Potency [7] | Potency [8] | Potency [9] | Potency [10] | Potency [11] | Potency [12] | Potency [13] | Potency [14] | Potency [15] | Potency [16] | Potency [17] | Potency [18] | Potency [19] | Potency [20]
1 | C[C@H]1[C@H]2CC[C@H]3[C@@H]4CC=C5C[C@@H](N(C)C)CC[C@]5(C)[C@H]4CC[C@]23CN1C | inactive | inactive | inactive | inactive | inactive | inactive | inactive | 0.729 µM (active) | inactive | inactive | inactive | inactive | inactive | inactive |  |  |  |  |  | 
2 | CC(=O)O[C@@]12CO[C@@H]1C[C@H](O)[C@@]1(C)C(=O)[C@H](O)C3=C(C)[C@@H](OC(=O)[C@H](O)[C@@H](NC(=O)OC(C)(C)C)c4ccccc4)C[C@@](O)([C@@H](OC(=O)c4ccccc4)[C@H]21)C3(C)C | inactive | inactive | inactive | inactive |  |  |  |  |  |  |  |  |  | inactive |  |  |  |  |  | 
3 | Cc1ccc(O)c(C(C)(C)C)c1 | inactive | inactive |  | inactive | inactive | 33.4 µM (active) |  | inactive | inactive |  | inactive | inactive | inactive | inactive | inactive | inactive | inactive | inactive | inactive | 
4 | CC(CN)CC(C)(C)CCN (stereo not drawn) | inactive | inactive |  | inactive | inactive | inactive |  | 10.8 µM (active) |  | inactive | inactive |  | inactive | inactive | inactive | inactive |  | inactive |  | inactive
5 | C[C@@H](C1=C(CCN(C)C)Cc2ccccc21)c1ccccn1 | inactive | inactive |  | inactive | inactive | inactive | inactive |  | inactive | inactive |  |  |  | inactive |  |  |  |  |  | 
6 | Cc1ccc(-c2cc(C(F)(F)F)nn2-c2ccc(S(N)(=O)=O)cc2)cc1 | inactive | inactive | inactive |  | 36.2 µM (active) and inactive |  |  |  |  |  | 60.9 µM (active) | inactive | inactive | 60.9 µM (active) and inactive |  |  | inactive |  |  | 
7 | COc1cc(Cl)ccc1Oc1ccc(Cl)cc1Cl | 14.9 µM (active) | inactive | inactive |  |  |  | inactive | inactive | inactive |  | inactive |  | inactive | inactive |  |  |  | inactive |  | inactive
8 | CCCOc1sc(C(=O)N2CCC(c3cc(CN)ccc3F)CC2)c(C)c1Br | inactive | 35.7 µM (active) |  | inactive |  |  | 50.4 µM (active) | inactive |  |  |  |  | inactive |  | inactive | inactive |  |  |  | 
9 | N#Cc1ccccc1O | inactive | inactive |  | inactive | inactive | inactive | inactive | inactive |  | inactive | inactive | inactive | inactive | inactive |  |  | inactive | inactive |  | inactive
10 | CCO[C@@H]1O[C@H](C(COCc2ccccc2)OCc2ccccc2)[C@H](OCc2ccccc2)[C@H]1O (stereo partly drawn) | inactive | inactive |  | inactive | inactive | inactive | inactive | inactive | inactive | inactive | inactive |  | inactive | inactive |  |  | inactive | inactive |  | inactive
11 | Nc1ccc(O)c(N)c1 | inactive |  | inactive | inactive | inactive | inactive | inactive | inactive | inactive | inactive |  |  | inactive |  | inactive | inactive | inactive | inactive | inactive | inactive
12 | COC(=O)c1nc(Cl)c(Cl)nc1N | 5.96 µM (active) | inactive |  |  |  | inactive | inactive | inactive | inactive |  | inactive |  | inactive | inactive | inactive |  |  |  |  | 
13 | Nc1ccc(N=Nc2ccc(N)cc2)cc1 | inactive | inactive |  | inactive |  | inactive |  |  |  | inactive | inactive |  | inactive | inactive | inactive |  | inactive | inactive | inactive | inactive
14 | O=C1Nc2ccc(Cl)cc2[C@@](C#CC2CC2)(C(F)(F)F)O1 | inactive | inactive |  | inactive | inactive | 14.5 µM (active) |  | inactive | inactive |  |  |  |  |  | inactive | inactive | inactive | inactive | inactive | 
15 | Nc1cc(Cl)c([N+](=O)[O-])cc1O | inactive |  | inactive | inactive | inactive | inactive | inactive | inactive | inactive | inactive | inactive | inactive | inactive | inactive | inactive | inactive | inactive | inactive | inactive | 
16 | CCCCN(CCCC)c1ccc(C(=O)c2ccccc2C(=O)O)c(O)c1 | inactive | inactive |  | inactive |  |  |  | inactive | 49.4 µM (active) |  | inactive |  | inactive | inactive | inactive | inactive | 16.4 µM (active) | 20.6 µM (active) |  | 
17 | C=Cc1ccc(O)c(OC)c1 | 48.6 µM (active) | inactive |  | inactive |  | inactive | inactive | inactive | inactive | inactive | inactive |  | inactive | inactive |  | inactive | inactive | inactive | inactive | inactive
